# Measured values taken from the supplement of paper PMC12636033.
# ± gives the standard deviation of the averaged measurements. The full ranking holds about 33,000 sequences; the median of “E-score (rank enrichment, -0.5 to 0.5)” is about -0.0068, and the highest 2% start at about 0.24. This is one part of a sample in which the highest values are shown more often than they occur.
# Test system: muMax20 (Max(13-93) K31hArg/K57hArg, M65Nle)
# Assay: PBM 8-mer E-score (E-score (rank enrichment, -0.5 to 0.5)); higher = stronger preferential binding
# Experimental: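 Protein binding microarray (universal PBM chip covering all 10-mers in fixed probe flanks) with chemically synthesized human Max(13-93) bHLH-LZ analogs (not full-length Max) bearing noncanonical residues (hArg, Tha, Aib, Nle at 65) and aromatic Cys staples. Read-out per 8-mer (and its reverse complement): E-score (rank-based enrichment, -0.5 to 0.5) and Z-score of median probe intensity.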
row,Sequence,PBM 8-mer E-score
1,AAGCACGT,0.297 ± 0.12
2,GAGTCACC,-0.0777 ± 0.02
3,ACTGATGG,-0.0638 ± 0.09
4,AACATGTA,0.256 ± 0.028
5,AGGGTTTC,-0.0163 ± 0.01
6,AATTAAAC,0.268 ± 0.072
7,CTCAAACA,0.079 ± 0.12
8,ATAGTAAA,0.262 ± 0.012
9,AAGGCCGC,-0.00405 ± 0.027
10,GTAATACA,0.182 ± 0.082
11,ACATACAC,0.165 ± 0.057
12,GTCCGATA,-0.0402 ± 0.11
13,CAGATCAA,-0.0923 ± 0.011
14,ATCGGTTA,-0.0224 ± 0.05
15,CATGGTTA,0.103 ± 0.0075
16,CATTTATA,0.175 ± 0.032
17,ACGCGTGA,0.148 ± 0.14
18,AACCTTAT,0.0715 ± 0.044
19,CAAACCTA,0.125 ± 0.027
20,GCTTATTA,0.1783 ± 0.0012
21,AGTTATAC,0.143 ± 0.075
22,TCTAAACA,0.16 ± 0.033

row,Sequence,PBM 8-mer E-score
1,AACATAAT,0.31 ± 0.035
2,ATAAATAC,0.263 ± 0.071
3,CGGTCGGC,-0.2874 ± 0.0021
4,TCATGTAA,0.112 ± 0.08
5,AAACCGTC,-0.172 ± 0.074
6,ATATTAAA,0.326 ± 0.0046
7,AGACGTGC,-0.0738 ± 0.042
8,CCGTGGCA,-0.149 ± 0.013
9,AAACGTGT,0.169 ± 0.1
10,AGCTAGAA,-0.0154 ± 0.041
11,CATACACG,0.166 ± 0.029
12,AAAAGCTG,0.271 ± 0.081
13,CTGTAGAA,0.031 ± 0.018
14,CATATATG,0.259 ± 0.017
15,GATAGCGA,-0.086 ± 0.082
16,ACAACCAT,0.29 ± 0.03
17,ATATAAAA,0.317 ± 0.064
18,GTCTGCCA,-0.165 ± 0.0054
19,GCAATAAA,0.0786 ± 0.0037
20,AATTGATA,0.232 ± 0.016
21,GATAAAAC,0.203 ± 0.078
22,AGATCTTC,-0.15 ± 0.053

row,Sequence,PBM 8-mer E-score
1,CAGATGTA,0.138 ± 0.011
2,ATGACGCG,0.0788 ± 0.13
3,CTAGGCGA,-0.155 ± 0.071
4,ACAACATA,0.0952 ± 0.11
5,AGATGTAT,0.177 ± 0.041
6,GATGTGAC,-0.206 ± 0.059
7,AAAAAGCC,0.166 ± 0.028
8,AATACGAG,0.1434 ± 0.0014
9,ATTCGCCA,-0.152 ± 0.018
10,TCAGGTAA,0.0683 ± 0.047
11,ACTGAATA,0.0784 ± 0.014
12,CTAACACA,0.127 ± 0.02
13,AGCTCTTG,0.00816 ± 0.055
14,AACAATTC,0.127 ± 0.014
15,GATAAATA,0.149 ± 0.036
16,AATCCGAC,0.0325 ± 0.024
17,CGCCGACC,-0.14 ± 0.057
18,CGTGCACG,0.283 ± 0.13
19,AAACTATG,-0.057 ± 0.1
20,AAGATTTG,0.0326 ± 0.071
21,GCATATAA,0.113 ± 0.027
22,CAAACATG,0.229 ± 0.044

row,Sequence,PBM 8-mer E-score
1,GGGCAAAA,-0.107 ± 0.024
2,CAAAAAAC,0.21 ± 0.017
3,TATAAAAA,0.301 ± 0.1
4,ACGCACAA,0.0465 ± 0.071
5,ACGTATCA,0.243 ± 0.11
6,CCACCCCA,0.261 ± 0.066
7,AAACTAAC,0.121 ± 0.026
8,TTAAACAA,0.0932 ± 0.11
9,AGACAATC,0.0672 ± 0.021
10,ATAAAAAT,0.221 ± 0.025
11,GACATGTA,0.24 ± 0.067
12,ACTACAAC,0.268 ± 0.024
13,ATTGCTGG,-0.0565 ± 0.13
14,AGTTTATG,0.0668 ± 0.014
15,ATGTAAAG,0.244 ± 0.038
16,GAGTAACA,0.164 ± 0.033
17,GTTGGTAA,0.0564 ± 0.03
18,AATAAAAT,0.0637 ± 0.011
19,ATAACGTC,0.121 ± 0.0034
20,AAAAAACG,0.241 ± 0.023
